The structures appear in SMILES notation. The source made the active and inactive calls. Calls come from the whole dose curve.
% is set by controls: 0 for no effect and ±100 for the full control effect.

In this assay the target is Gonadotropin-releasing hormone receptor (Homo sapiens) (UniProt P30968). The assay is described as follows: Human gonadotropin-releasing hormone receptor (GnRHR) small molecule agonists, calcium flux assay in GnRHR-HEK293 cells (AID 1920063). Note: nearly all actives have a fitted effect of over 35% in size. To be noted: calcium flux fluorescence, agonist mode; series mostly up to 57.6 µM; activity change: at the top concentration. The source says: National Center for Advancing Translational Sciences [NCATS]
Chain of Gonadotropin-releasing hormone receptor (Homo sapiens) (P30968 whole entry, looked up): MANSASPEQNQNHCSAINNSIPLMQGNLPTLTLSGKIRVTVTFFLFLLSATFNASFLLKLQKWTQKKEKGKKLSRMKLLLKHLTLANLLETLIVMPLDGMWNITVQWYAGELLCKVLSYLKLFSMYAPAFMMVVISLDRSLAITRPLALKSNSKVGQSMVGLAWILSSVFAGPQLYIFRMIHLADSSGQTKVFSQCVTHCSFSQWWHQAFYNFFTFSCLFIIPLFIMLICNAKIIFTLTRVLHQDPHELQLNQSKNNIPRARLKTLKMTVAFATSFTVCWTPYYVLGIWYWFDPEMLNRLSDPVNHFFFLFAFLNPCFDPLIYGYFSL
Division of Preclinical Innovation [DPI]
U.S. Environmental Protection Agency [EPA]
National Institutes of Environmental Health Sciences [NIEHS]
National Toxicology Program [NTP]
U.S. Food and Drug Administration [FDA]
Gonadotropin-releasing hormone receptor (GnRHR) is a G-protein-coupled receptor (GPCR) and acts (through phospholipase C) to increase intracellular inositol trisphosphate and then release intracellular calcium stores. Cell-based GnRHR-Hek293 calcium influx assay is using HEK293 cells that have been genetically engineered to express the human GnRHR, which activity can be measured by calcium signaling. A compound/drug can activate (agonist) GnRHR that can be monitored by levels of intracellular calcium.
GnRHR-HEK293 cells developed by Codex Corp contain human GnRHR reporter gene, which was stably integrated into HEK 293 cells. The compound activation can be detected by fluorescence intensity via calcium flux assay. This cell line has been used to screen the Tox21 10K compound library to identify GnRHR agonists.
GnRHR-Hek293 cells were dispensed at 1500cells/4uL/well in 1536-well black wall/clear bottom plates using a multidrop dispenser. After the assay plates were incubated at a 37 C/5% CO2 incubator for 18 hours, 4 uL of Calcium Dye Solution was added to each well. The plates were incubated at 37 C for 1 hour. For agonist mode, 23 nL of compounds dissolved in DMSO, positive controls or DMSO only was transferred to the assay plate by a pin tool station. The fluorescence intensity in the plates was measured using FDSS 7000EX kinetic plate reader with a filter set of Ex/Em=480/540 for 3 min at 1 sec intervals. Each test compound was measured at 15 concentrations and in triplicates.
Background: Calcium flux is commonly read through the fluorescence of an indicator in the cells.
Turning to `C/C=C/C(=O)C1=C(C)CCCC1(C)C`, the “activity change” value is -0.156% (inactive). Still for that read-out and setting: the same measure for `NC(N)=NCCN1CCCCCCC1`: -0.022% [at 0.217 µM, stronger effect = higher value] (inactive).

Regarding `CCCCCCCOC(=O)c1ccc(O)cc1`, the Potency entry was “inactive”. As for `CC1=C(C=O)C(C)(C)CCC1`, the “activity change” value is -0.195% (inactive).

Consider `CN(C)[C@@H]1C(=O)C(C(N)=O)=C(O)[C@@]2(O)C(=O)C3=C(O)c4c(O)cccc4C[C@H]3C[C@@H]12`, for which the “activity change” value is -0.989% [at 26.4 µM, stronger effect = higher value] (inactive). On to `CN(C)CCOc1ccccc1Cc1ccccc1`, for which the “activity change” value was 7.7% [at 26.4 µM, stronger effect = higher value] (inactive). Still for that read-out and setting: to `O=S(=O)(O)c1cc(S(=O)(=O)O)c2ccc3c(S(=O)(=O)O)cc(S(=O)(=O)O)c4ccc1c2c43` belongs 0.0619% [at 11.8 µM, stronger effect = higher value] (inactive); to `COP(=O)(OC)OC(c1ccc(Cl)cc1)P(=O)(OC)OC` (stereo not given), 0.0721% [at 26.4 µM, stronger effect = higher value] (inactive). On the same count and under the same terms, the same measure for `c1cc(OCC2CO2)cc(OCC2CO2)c1` (stereo not given): -0.798% (inactive); for `CC(O)CN` (stereo not given): 0.356% (inactive).

As for `COC(=O)C(C)=O`, the “activity change” value is 0.304% (inactive). On to `CCCCCCCCCCCCCCCC(=O)OCC`, for which the “activity change” value is 0.214% (inactive).

In the case of `C[Si](C)(C)O[Si](O)(O)O`, the “activity change” value was -0.544% (inactive).

As for `Fc1ccc(C(c2ccc(F)cc2)N2CCNCC2)cc1`, the “activity change” value was 1.38% [at 26.4 µM, stronger effect = higher value] (inactive). Same read-out and setting: to `Nc1cc(Cl)c([N+](=O)[O-])cc1O` belongs -0.911% (inactive); to `Cc1nc2ccccc2c(=O)o1`, -0.108% (inactive).

`CC(C)(O)c1ccc(C(C)(C)O)cc1`: the “activity change” value was -1.11% (inactive). Regarding `COc1cc(NS(=O)(=O)c2ccc(N)cc2)nc(C)n1`, the “activity change” value is -1.48% [at 26.4 µM, stronger effect = higher value] (inactive).

As for `CC(C)CC(C)(C)C`, the “activity change” value is -1.51% (inactive).

In the case of `COC(=O)/C=C/C(C)=C\C=C\C(C)=C\C=C\C=C(C)\C=C\C=C(C)\C=C\C(=O)O`, the “activity change” value is -1.25% (inactive). On the same count and under the same terms, to `COCCCOCCCOC` belongs -0.0839% (inactive); to `COCCOC(=O)CC#N`, -0.477% (inactive). Same read-out and setting: to `CC(COc1ccc(C(C)(C)C)cc1)OS(=O)OCCCl` (stereo not given) belongs -0.191% (inactive); to `O=C(CS)OCCOC(=O)CS`, 2.42% (inactive). Same read-out and setting: the same measure for `Fc1ccccc1`: 0.712% (inactive); for `c1ccc(-c2ccc(C(c3ccccc3)n3ccnc3)cc2)cc1` (stereo not given): -1.19% [at 26.4 µM, stronger effect = higher value] (inactive). `COC(=O)C1=C(C)NC(C)=C(C(=O)O[C@@H]2CCCN(Cc3ccccc3)C2)[C@@H]1c1cccc([N+](=O)[O-])c1`: the “activity change” value was -2.82% [at 26.4 µM, stronger effect = higher value] (inactive). On the same count and under the same terms, the same measure for `O=C1Nc2ccc(Cl)cc2[C@@](C#CC2CC2)(C(F)(F)F)O1`: 19.6% [at 26.4 µM, stronger effect = higher value] (inactive); for `CCC(C)c1cc(C(C)(C)C)c(O)c(C(C)(C)C)c1` (stereo not given): 1.28% (inactive).

For the compound `CC(C)(C)c1cc(/C=C2\SC(=N)NC2=O)cc(C(C)(C)C)c1O`, the “activity change” value is 0.027% (inactive).

Turning to `CC[N+](CC)(CC)CCOC(=O)C(C1CCCC1)C1CCCC1`, the “activity change” value is 1.41% [at 26.4 µM, stronger effect = higher value] (inactive). Still for that read-out and setting: the same measure for `CCCOc1ccc2c(c1)CC[C@@H]1[C@@H]2CC[C@]2(C)C(OC)CC[C@@H]12` (stereo not given in full): 1.1% [at 26.4 µM, stronger effect = higher value] (inactive); for `CCCCNC1CC(C)(C)NC(C)(C)C1`: 0.812% (inactive). Take `Cc1ccc(OC(=O)CC(C)C)cc1`: the “activity change” value is 0.119% (inactive). On the same count and under the same terms, to `CCCC1CCC(=O)CC1` belongs -0.0784% (inactive); to `CC1(O)CSC(C)(O)CS1` (stereo not given), -0.117% (inactive); to `Cc1cccc(N(C)C(=S)Oc2ccc3c(c2)C2CCC3C2)c1` (stereo not given), -0.129% [at 26.4 µM, stronger effect = higher value] (inactive). The same measure, in the same setting: the same measure for `CCOCN(C(=O)CS(=O)(=O)O)c1c(C)cccc1CC`: 0.549% (inactive); for `Clc1ccc(Cn2c(CN3CCCC3)nc3ccccc32)cc1`: 16.8% [at 26.4 µM, stronger effect = higher value] (inactive). Still for that read-out and setting: to `COc1ccnc(CS(=O)c2nc3ccc(OC(F)F)cc3[nH]2)c1OC` (stereo not given) belongs 0.965% [at 26.4 µM, stronger effect = higher value] (inactive).

(Values after PubChem BioAssay (Tox21).)
